# Source: PubChem BioAssay (National Center for Advancing Translational Sciences (NCATS))
# NS1 function inh: qHTS Assay for Inhibitors of Influenza NS1 Protein Function | hit rate 0.4% among 270,000 | Potency, µM (titrated, usually from 46.1 µM); calls by dose curve; further: actives are rising curves; nearly all actives have a fitted effect of over 50% in size
#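 In this qHTS, NS1 from influenza A is expressed in budding yeast, where it slows growth. Cells are switched from glucose to 2% galactose medium (pH 6.0, -URA), treated with compound, and growth recovery is read at OD600.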
# Cruzain inh Det: qHTS Assay for Promiscuous and Specific Inhibitors of Cruzain (with detergent). hit rate 0.43% among 200,000. Cruzipain (Trypanosoma cruzi), P25779. purified cruzain, Z-FR-AMC fluorescence, 0.01% Triton. Potency, µM, hits mostly inhibitors; further: nearly all actives have a fitted effect of over 40% in size
# Target sequence (P25779 123-467 limits assumed): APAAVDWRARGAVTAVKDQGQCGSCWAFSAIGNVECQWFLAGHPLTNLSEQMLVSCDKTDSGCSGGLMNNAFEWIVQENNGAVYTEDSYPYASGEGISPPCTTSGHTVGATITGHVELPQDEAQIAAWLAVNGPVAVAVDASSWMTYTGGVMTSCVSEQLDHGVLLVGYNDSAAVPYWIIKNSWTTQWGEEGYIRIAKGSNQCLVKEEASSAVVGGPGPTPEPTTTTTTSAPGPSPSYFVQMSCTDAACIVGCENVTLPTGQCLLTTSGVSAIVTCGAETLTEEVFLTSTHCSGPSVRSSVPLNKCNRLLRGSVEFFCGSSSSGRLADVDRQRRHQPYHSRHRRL
#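 Enzyme 1.5 nM, Z-FR-AMC 2 uM, NaOAc 100 mM pH 5.5, DTT 5 mM, Triton X-100 0.01%; 15 min RT compound preincubation; kinetic ex360/em450, 60 s delta.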
# Cruzain noTriton: qHTS Assay for Promiscuous and Specific Inhibitors of Cruzain (without detergent); purified cruzain, Z-FR-AMC fluorescence, no detergent; Potency, µM, usual class: inhibitors; hit rate 2.3% among 200,000; AID 1476, 2009; further: nearly all actives have a fitted effect of over 40% in size
#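 Purified cruzain at 1.5 nM, pre-incubated 15 min with compound at room temperature in 100 mM sodium acetate pH 5.5, 5 mM DTT, 0.00005% Triton X-100. Reaction started with 2 uM Z-FR-AMC; AMC fluorescence increase over 60 s gives rate.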
# Numbers stand for hits; i = inactive; ? = inconclusive; nt = no result shown. The sample as a whole holds a higher share of hits than the screen did. Unless noted, the call rests on the fitted dose curve; in most records, active means well fitted curve in the direction sought with a large enough effect; inconclusive means small, poorly fitted or top-dose-only effect, or another doubt; inactive means no such curve, though single readings can be large; an effect the other way counts as inactive or inconclusive.
SMILES,NS1 function inh,Cruzain inh Det,Cruzain noTriton
Cc1ccc(-c2cc(-c3ccccc3)[nH]c(=S)c2C#N)cc1,i,i,16µM
CCOc1ccc(CN2CCN(S(=O)(=O)c3ccc(Cl)cc3)CC2)cc1,nt,i,i
Cc1ccc(-n2c(=O)c3sc4ccccc4c3n(CC(=O)NC3CCCC3)c2=O)cc1C,nt,i,i
Cc1ccc(NC(=O)Nc2c[nH]c(=O)[nH]c2=O)c(Cl)c1,nt,i,?
Cc1ccc(O)c(C(=O)c2cc(C(=O)NCCc3ccccc3)c(=O)n(CCc3ccccc3)c2)c1,i,i,25µM
Cc1ccc(O)c(/C=N/NC(=O)c2[nH]ncc2Br)c1,i,i,i
Cc1ccccc1CN1C(=O)c2ccccc2Sc2ccc(C(=O)NCc3ccccc3)cc21,nt,i,32µM
C/C=C/C1=CC2=CC(=O)C(C)(OC(=O)c3c(C)cc(O)cc3O)C(=O)C2=CO1 (stereo not drawn),nt,i,i
CCCN(CCC)C(=O)Cn1c(=O)n(-c2cccc(C)c2)c(=O)c2c1c1cc(OC)ccc1n2C,nt,i,?
CCCC1=[N+](CC)CCn2c(C)ccc21,i,i,i
CCOC(=O)/C(C#N)=C/c1ccc(-c2ccc(C)cc2)o1,nt,i,i
COc1ccc(-n2c(=S)[nH]c3cc(C(=O)Nc4cccc(C)c4)ccc3c2=O)cc1,i,i,12.6µM
Cc1ccc2nc(-c3ccc(NC(=O)COC(=O)c4ccco4)cc3)sc2c1,i,i,?
Cc1cccc(NC(=S)NNc2cccc(Cl)c2)c1,i,nt,nt
CC(C)CN1CC[C@@]2(CCCN(S(=O)(=O)c3ccccc3)C2)C1,nt,i,i
Cc1ccc(C(=O)Oc2oc(-c3ccccc3)nc2C=Nc2ccc(N(C)C)cc2)cc1,i,28.2µM,25.1µM
Cc1ccc(-n2c(O)c(/C=N/NC(=O)C3COc4ccccc4O3)c3ccccc3c2=O)cc1 (stereo not drawn),?,i,i
O=[N+]([O-])c1ccc(C(=S)N2CCN(c3ccc(F)cc3)CC2)cc1,i,nt,nt
COc1cccc(NC(=O)C2CCN(S(=O)(=O)c3ccc4[nH]c5c(c4c3)CCCCC5)CC2)c1,nt,i,20µM
CC(C)(C)c1ccc(O)c(C[N+](C)(C)C)c1,i,i,i
CC(=O)Nc1nc(-c2cccc3ccccc23)cs1,i,nt,nt
Cc1cc(=O)n2nc(N(C)CC(=O)NCc3cccc(Br)c3)sc2n1,nt,i,i
CCc1ccccc1NC(=O)Cn1nnc(C(=O)Nc2ccc(OC)c(OC)c2)c1N,nt,i,i
COc1ccc(NC(=O)c2nnn(CC(=O)Nc3ccccc3OC)c2N)c(OC)c1,i,nt,nt
COc1cc(/C=N/Nc2ccc3ccccc3c2)ccc1OC(=O)c1ccco1,i,i,25µM
SMILES,NS1 function inh,Cruzain inh Det,Cruzain noTriton
O=C(C1CCCC1)N1CCC(CC2CC(c3ccc(Cl)cc3)=NO2)(C(=O)NCC2CCCCC2)CC1 (stereo not drawn),i,nt,nt
COc1ccc(CCNC(=O)c2ccc3c(c2)c(C)c(C)n3Cc2ccccc2)c(OC)c1OC,nt,i,?
c1ccc(-c2ccc(C3=Nn4c(nnc4-c4cccs4)SC3)cc2)cc1,i,nt,nt
C[C@@]12CC[C@H]3[C@H](CCC4=CC(=O)CC[C@H]43)[C@H]1CC[C@H]2OC1(O)C(=O)c2ccccc2C1=O,i,i,i
CCc1nnc(NC(=O)c2ccc(COc3ccc(C)cc3)o2)s1,i,i,25µM
CC(C)=CCn1cnc2c1C(NOCc1ccccc1)=NCN2,nt,i,i
Cn1c(=O)c2[nH]cnc2n(C)c1=O.[CH2-][C@H](Cc1cccc2cc(C(=O)O)c(=O)oc12)OC.[Hg].[OH-],i,i,i
Cc1ccc(NC(=O)NCc2ccc3c(c2)CCN3C(=O)c2ccccc2)c(Cl)c1,nt,i,i
COc1ccc(CN2C(=O)Cc3c2nc(N)c2c(N)nc(N4CCCCC4)c(C#N)c32)cc1,i,i,6.3µM
CC(C)C(=O)Nc1nnn(C)n1,i,i,i
Cc1ccc(C(=O)c2oc3ccccc3c2NC(=O)c2cc(=O)c3ccccc3o2)cc1,nt,i,i
CCCCCNC(=O)C(C#N)c1nc2ccccc2nc1N1CCCC1 (stereo not drawn),i,i,13µM
Cn1cc([N+](=O)[O-])c(C(=O)N2CCCCCC2)n1,i,nt,nt
CCS(=O)(=O)c1ncc(N(Cc2ccco2)Cc2ccccc2F)c(C(=O)Nc2cccc(Cl)c2)n1,nt,i,20µM
COc1ccc(C(=O)Nc2ccccc2-c2nnn(CC(=O)N3CCOCC3)n2)cc1,i,nt,nt
CCCOc1ccc(C(=O)N(Cc2cccs2)c2ccc(C)cc2)cc1,nt,i,i
COCCNC(=O)CCCn1c(SCC(=O)c2ccc(F)cc2)nc2c(sc3ccccc32)c1=O,nt,i,i
CCCCC(CC)CNCC(CC)CCCC (stereo not drawn),nt,i,i
Nc1ccccc1-c1ccccc1,nt,i,i
Cc1ccc(SCC(=O)Nc2ccc(O)c(-c3nc4cc(C)ccc4o3)c2)cc1,nt,i,i
Cc1ccccc1OCc1nc(-c2ccc(NC(=O)c3ccc4c(c3)OCO4)cc2)no1,i,i,13µM
O=C(CN1CCN(c2ccc(O)cc2)CC1)Nc1cc([N+](=O)[O-])ccc1Cl,i,i,25µM
COC(=O)c1c(NC(=O)CN2C(=O)NC3(CCC(C(C)(C)C)CC3)C2=O)sc2c1CCCCC2 (stereo not drawn),i,i,16µM
C#CCSC1=C(C#N)C(c2cccs2)C(C(=O)OCC)=C(C)N1 (stereo not drawn),i,i,20µM
CCCCC/C=C\C/C=C\C/C=C\C/C=C\CCCC(=O)N[C@H](C)CO,nt,i,i
SMILES,NS1 function inh,Cruzain inh Det,Cruzain noTriton
CCc1ccc2oc(C(=O)NCCc3ccc(OC)c(OC)c3)cc(=O)c2c1,nt,i,i
CCOc1ccc(C(=O)NC(=S)Nc2ccccc2N2CCOCC2)cc1Br,i,i,16µM
COc1ccc(CNC(=O)CCCn2nc(C)c3sc4ccccc4c3c2=O)cc1OC,nt,i,i
CCOc1ccc(-c2cn(-c3ccc(C)cc3)c(SCC(=O)Nc3ccc(C)cc3)n2)cc1,nt,i,25.1µM
Cc1ccc(C(=O)/C=C/c2cn(CC(O)CN3CCc4ccccc43)c3ccccc23)cc1 (stereo not drawn),nt,i,10µM
O=S(=O)(c1ccc(Br)cc1)N1CCN(S(=O)(=O)c2ccc(Br)cc2)CC1,i,i,i
